Rows were chosen to be rich in hits. Some 14% of all compounds tested hit in one or more screens of this group.
CRE Fsk mod – CRE-bla signaling modulation under forskolin stimulation; CHO CRE-bla reporter (cAMP response element driving beta-lactamase), forskolin EC10, beta-lactamase ratio; Potency, µM (doses to about 38.2 µM), inactives show at the highest dose activity change, negative = inhibition, usual class: activators; 71,000 tested, 2.5% active; active = well fitted activation curve with a large enough effect in the signal ratio, with a control signal flat, not every such curve was filed as active; inconclusive = small, poorly fitted or top-dose-only effect, or effect the other way, or a change in a side signal; the % refers to the signal ratio; also: potency is read from the fitted curve at half-maximal effect; % of control where 0% means no effect
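Beta-lactamase reporter under a cAMP responsive element in CHO cells; compounds tested in titration series against EC10 NKH 477, 3 h at 37 °C. Read-out: CCF4 FRET ratio 460nm/530nm (excitation 405nm) giving %Activity, fitted to AC50.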
AID923 – qHTS Assay for Allosteric/Competitive Inhibitors of Caspase-1: Spectroscopic Profiling in AFC Spectral Region; compound fluorescence, AFC spectral region (405/520 nm); Potency, µM (doses to about 57.5 µM), inactives show at the highest dose fluorescence increase, actives largely listed as activators; 75,000 tested, 1.1% active; also: potency is read from the fitted curve at half-maximal effect; 0% is about no effect
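Compound autofluorescence profiled at 405 nm ex/520 nm em during kinetic caspase 1 run (50 nM enzyme, 5 uM Ac-WEHD-AFC, HEPES pH 7.5, 10 mM DTT). Titration up to 57 uM; baseline from regression intercept, normalized to AFC standard curve.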
4MU fluor – compounds fluorescent in 4-MU spectral region; compound autofluorescence, 340/450 nm, 4-MU equivalents; stronger effect = higher value; max dye-equivalent concentration, M; 59,000 tested, 11% active; AID 589; in the data active = max dye-equivalent concentration above about 10 nM; inconclusive = mostly about 1.1 nM to 9.6 nM
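Intrinsic fluorescence at 340/450 nm (ex/em) was read after 15 min at room temperature in pH 8.0, 100 mM Tris. Each compound concentration expressed as 4-MU-equivalent concentration from a six-point 4-MU standard series on each plate.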
HADH2 inhib – HADH2 (human) dehydrogenase inhibition | recombinant HADH2, NADH fluorescence, beta-hydroxybutyryl-CoA | Potency, µM (doses to about 57.1 µM), for inactives: at the top dose activity change, negative = inhibition, hits mostly inhibitors | 73,000 tested, 3.4% active | AID 886; also: potency is read from the fitted curve at half-maximal effect; % is scaled to controls: 0 for no effect and ±100 for the full control effect; nearly all actives have a fitted effect of over 60% in size
Target sequence (Q99714 whole entry, looked up, one chain of several): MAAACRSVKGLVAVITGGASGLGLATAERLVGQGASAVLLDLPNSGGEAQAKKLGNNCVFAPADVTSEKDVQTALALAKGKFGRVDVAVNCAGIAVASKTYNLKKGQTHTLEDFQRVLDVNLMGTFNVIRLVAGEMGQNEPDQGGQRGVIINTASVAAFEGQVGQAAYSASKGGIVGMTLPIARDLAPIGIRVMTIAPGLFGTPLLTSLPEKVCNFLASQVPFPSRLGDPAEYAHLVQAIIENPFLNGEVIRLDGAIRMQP
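His-tagged recombinant enzyme from E. coli, 20 nM, preincubated 15 min RT with compound; reaction started with 1 mM NAD+ and 90 uM beta-hydroxybutyryl-CoA in 100 mM Tris-HCl pH 9.0. NADH fluorescence (ex 360/em 450) read over 4 min; last-minus-first difference.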
HSD17B inh – HSD17B dehydrogenase inhibition; Q99714; recombinant HSD17B10, NADH fluorescence kinetic; Potency, µM (doses to about 57.1 µM), without a hit: top-dose activity change, negative = inhibition, usual class: inhibitors; 75,000 tested, 7.6% active; AID 893;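 also: the protocol describes HADH2 (HSD17B10) and not the HSD17B4 of the title; potency is read from the fitted curve at half-maximal effect; % is scaled to controls: 0 for no effect and ±100 for the full control effect; nearly all actives have a fitted effect of over 70% in size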
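Enzyme plus compound, 15 min room temperature; substrate mix added (NAD+ 1 mM, beta-hydroxybutyryl-CoA 90 uM final); plates read kinetically for NADH fluorescence. HADH2 was His-tagged, E. coli-derived, 20 nM.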
A350 fluor – compound fluoresces in the Alexa 350 spectral region; Compound autofluorescence, 340/450 nm, Alexa 350 dye-equivalents; stronger effect = higher value; max dye-equivalent concentration, M; 59,000 tested, 11% active; in the data active = max dye-equivalent concentration above about 10 nM; inconclusive = mostly about 1.1 nM to 9.6 nM
Starred values were filed as active, the others as inactive; i = inactive; ? = inconclusive; / = no result shown; [ ] = dose if it differs, or a comment. Unless noted, calls follow the shape of the dose curve; as a rule, active = well fitted curve in the direction sought with a large enough effect; inconclusive = small, poorly fitted or top-dose-only effect, or another doubt; inactive = no such curve, though single readings can be large; an effect the other way counts as inactive or inconclusive.

SMILES	CRE Fsk mod	AID923	4MU fluor	HADH2 inhib	HSD17B inh	A350 fluor
CCn1ncc(Br)c1C(=O)Nc1sc2c(c1C(=O)OC)CCC2	?	-0.5%	3.35e-08M*	25.1µM*	9.8%	2.5e-08M*
O=C(c1ccncc1)N1CCC2(CC1)CN(c1ccccc1)C2	-14.1%	4.1%	i	-3.7%	2.9%	i
CC(=O)N1CCC[C@@]2(CCN(c3ccncc3)C2)C1	-4.2%	4.1%	i	-6.5%	5.8%	i
O=C(Cc1c(O)c2ccccc2[nH]c1=O)NCc1cccc(F)c1	-7.5%	2.9%	i	-4.0%	25.1µM*	i
CC1=NCC[N@@+]1(CCc1ccccc1)Cc1ccccc1	-4.7%[7.6 µM]	3.9%[11.5 µM]	i	6.3%[11.4 µM]	8.3%[11.4 µM]	i
CN(C)S(=O)(=O)c1ccc(C(=O)Nc2ccnn2C2CCCCC2)cc1	-4.4%	3.6%	1.88e-08M*	8.0%	-1.5%	1.91e-08M*
CC(C)Cc1nc2oc3c(NCC4CCCO4)ncnc3c2c2c1CCC2 (configuration not stated)	?	1.9%	i	25.8%	6.31µM*	i
CCOC(=O)c1[nH]c(C)c(C(=O)Nc2cc(OC)ccc2OC)c1C	10µM*	0.0%	i	-42.4%	-3.3%	i
Nc1c(C(=O)NC2CCCCC2)c2nc3ccccc3nc2n1/N=C/c1ccco1	?	3.1%	1.94e-08M*	8.3%	?	2.58e-08M*
Cc1cccc(-c2nc(C#N)c(N3CCCCCC3)o2)c1	?	0.6%	8.15e-08M*	?	25.1µM*	9.19e-08M*
CS(=O)(=O)Nc1cccc(-c2ccc3ncnc(NCCN4CCOCC4)c3c2)c1	?	1.5%	i	11.3%	10.1%	i
CO[C@@H]1/C=C\CC(=O)N[C@@H](C)C(=O)OC[C@H](NS(=O)(=O)c2ccc(C)cc2)[C@H](C)/C=C\CC(=O)OC[C@H]1C	/	2.3%[11.5 µM]	/	3.1%[11.4 µM]	-0.5%[11.4 µM]	/
CCCCCSc1nc2c(c(=O)[nH]c(=O)n2C)n1C(C)C	10µM*	3.0%	/	-18.5%	-6.4%	/
Cc1nc(NC(=O)c2ccco2)sc1C(=O)Nc1ccc(Br)cc1	20.4%	0.0%	1.12e-08M*	-4.0%	-5.8%	1.1e-08M*
Cc1nn(C)cc1CNC(=O)c1cnn2c(C(F)F)cc(C3CC3)nc12	3.98µM*	-2.0%	1.82e-08M*	2.7%	-29.0%	2.13e-08M*
C[C@]12CCC3c4ccc(O)cc4CCC3C1CCC2OC(=O)CCC1CCCC1 (some centres not stated)	/	-0.2%	/	/	-0.2%	/
O=C(c1c[nH]c2ccc(S(=O)(=O)N3CCOCC3)cc2c1=O)N1CCCC1	-20.7%	-0.3%	9.61e-08M*	12.6µM*	25.1µM*	8.84e-08M*
CCCOCC(C)OCC(C)O (configuration not stated)	-6.3%	-3.8%	/	1.0%	3.2%	/
CCCNC(=O)NC(=O)CSc1nnc(-c2ccncc2)n1CC	-4.1%	3.1%	2.21e-08M*	26.3%	?	1.88e-08M*
COc1ccc(-c2cc(C(F)(F)F)nc(N3CCCCCC3)n2)cc1	24.7%	1.2%	6.61e-08M*	-12.3%	31.6µM*	5.68e-08M*
c1ccc(Nc2nc(-c3cccnc3)nc3ccccc23)cc1	10µM*	0.1%	?	23.1%	6.8%	?
COc1ccc(CC(=O)Nc2ccc(N3CCN(c4ccc(OC)cc4)CC3)c(C#N)c2)cc1	1.8%	0.8%	1.67e-08M*	-6.8%	?	1.97e-08M*
COc1ccc2c(c1OC)OCC(c1ccc(OC)c(OC)c1OC)C2 (configuration not stated)	/	-2.6%	/	/	-9.0%	/
CN(C)[C@H]1C(=O)C(C(=O)NCN2CCCC2)=C(O)[C@]2(O)C(=O)C3=C(O)c4c(O)cccc4[C@](C)(O)[C@H]3C[C@H]12	-2.6%[7.6 µM]	-1.1%[11.5 µM]	i	3.98µM*	3.98µM*	?
CCCCCSc1nc2c(c(=O)[nH]c(=O)n2C)n1CC	7.94µM*	1.6%	/	?	-5.0%	/
SMILES	CRE Fsk mod	AID923	4MU fluor	HADH2 inhib	HSD17B inh	A350 fluor
Cc1ccccc1OCCN1C(=O)NC2(CCc3ccccc32)C1=O (configuration not stated)	-7.0%	0.8%	6.49e-08M*	?	4.2%	6.65e-08M*
O=C1C=C(Nc2nc(C(=O)O)cc(=O)[nH]2)c2ccccc2C1=O	6.2%[7.6 µM]	9.0%[11.5 µM]	i	-2.6%[11.4 µM]	2.9%[11.4 µM]	i
Cc1cccc2c1Oc1ccccc1[C@@H]2NC(=O)c1ccc([N+](=O)[O-])cc1	-8.5%[7.6 µM]	-1.8%[11.5 µM]	i	-10.6%[11.4 µM]	-1.2%[11.4 µM]	i
O=C(Nc1cccc(-c2nc3cccnc3s2)c1)c1ccco1	13.8%	-0.7%	i	-2.9%	-8.7%	i
O=C(NCCc1ccccc1)c1ccccc1NS(=O)(=O)N1CCCC1	20.1%	0.7%	?	10µM*	31.6µM*	?
COC(=O)C/C=C\[C@@H](C)[C@@H](/C=N\O[C@@H](C)CN1CCCc2nc(C)c(C)cc21)NS(=O)(=O)c1ccc(C)cc1	/	10.1%[11.5 µM]	/	7.3%[11.4 µM]	?	/
Brc1c(CSc2nnc(-c3ccco3)o2)nc2ccccn12	3.16µM*	0.7%	i	21.0%	-14.2%	i
O=C(Nc1ccc2c(c1)OCCO2)c1c(F)cccc1F	-7.1%	-1.1%	i	1.8%	10.6%	i
C=CCc1c(C)nc2c(C(=O)O)cnn2c1C	2.9%	-2.6%	?	-28.7%	25.1µM*	?
COc1cccc(-c2nc(NCc3ccccc3)c3ccccc3n2)c1	-13.8%	8.8%	i	-7.8%	?	i
COc1ccc(S(=O)(=O)N(Cc2ccc(OC)c(OC)c2)Cc2ccco2)cc1	?	1.4%	?	0.9%	-20.4%	1.01e-08M*
COc1cc2c(C(=O)NC3CCCCCC3)cn(C)c(=O)c2cc1OC	2µM*	0.5%	i	7.0%	4.4%	i
COC(=O)C1=C(C)N(Cc2ccccc2)C2=C3C(=O)N(C)C(=O)C3[C@@](O)(C(=O)OC)C(=O)N2C1c1ccccc1 (some centres not stated)	/	3.2%[11.5 µM]	/	-9.4%[11.4 µM]	-3.3%[11.4 µM]	/
O=C(CSc1nnc(-c2ccccn2)n1Cc1ccccc1)Nc1ccc2c(c1)OCO2	6.1%	-3.7%	i	7.2%	2.6%	i
Cn1cnnc1Sc1nc2ccccc2nc1NS(=O)(=O)c1ccccc1	?	0.1%	8.81e-08M*	-6.8%	?	1.16e-07M*
CCCn1c(-c2ccc(F)cc2)nc2c(NCCCCN(CC)CC)nc(C)nc21	22.1%	-1.9%	/	-12.2%	25.1µM*	/
NCCC[C@@H](CC(=O)N[C@@H]1CCNC[C@H]1C(=O)N[C@H](CC(=O)N[C@@H](CCC(=O)O)CC(=O)O)Cc1c[nH]c2ccccc12)NC(=O)C[C@H](Cc1ccccc1)NC(=O)[C@@H]1CNCC[C@H]1N	-19.0%	/	/	3.6%	/	/
O=C(CSc1ccc2nnc(-c3ccc(F)cc3)n2n1)N1CCCCC1	1.2%	-0.9%	?	?	-25.4%	?
O=C1OC2(c3ccc(O)cc3Oc3cc(O)ccc32)c2c1c(-c1ccccc1)c(-c1ccccc1)c(-c1ccccc1)c2-c1ccccc1	?	-5.9%[11.5 µM]	1.09e-07M*	2µM*	3.98µM*	1.24e-07M*
O=C(NC1CCCCCC1)C1CCN(c2nc3ccccc3o2)CC1	0.0%	-1.3%	1.19e-08M*	10.2%	0.4%	1.48e-08M*
CCOC(=O)c1[nH]c2ccc(OCC)cc2c1NC(=O)CN1CCN(c2ccccc2)CC1	17.0%	-1.8%	8.31e-08M*	?	25.1µM*	1.38e-07M*
O=C(O)[C@H](Cc1ccc(O)c([N+](=O)[O-])c1)N1C(=O)c2ccccc2C1=O	6.5%[7.6 µM]	-0.2%[11.5 µM]	i	0.8%[11.4 µM]	8.4%[11.4 µM]	i
Cc1cc(N2CCOCC2)nc2ccc(NC(=O)C3CCC(C)CC3)cc12 (configuration not stated)	11.6%	0.6%	2.4e-07M*	?	7.94µM*	2.19e-07M*
COCCCNC(=O)CCC(=O)Nc1ccc2nc(N3CCOCC3)cc(C)c2c1	28.8%	-4.3%	1.71e-06M*	12.2%	25.1µM*	1.58e-06M*

Compound activity as filed in PubChem BioAssay.
